Laboratory results from PubChem BioAssay AID651813 (National Center for Advancing Translational Sciences (NCATS), 2012).
Hit rate of the full screen: of about 2,100 compounds, about 1,100 (52%) were called active. Roughly 27% stayed inconclusive and do not appear here. The set was probably picked from earlier hits. The list shows a part of the results. A number with no mark means an inactive call. Calls come from the whole dose curve; as a rule, active = well fitted inhibition curve with a large enough effect; inconclusive = small, poorly fitted or top-dose-only effect; inactive = no such curve, though single readings can be large or run the other way.

What follows are molecules tested against DNA dC->dU-editing enzyme APOBEC-3G (Homo sapiens) (UniProt Q9HC16) (assay: qHTS for inhibitors of Vif-A3G interactions: Cherry picks counterscreen). Details: HeLa A3G-eYFP + Vif (tagged APOBEC3G with the HIV-1 protein that degrades it), eYFP fluorescence, 24 h.
Chain of DNA dC->dU-editing enzyme APOBEC-3G (Homo sapiens) (Q9HC16 whole entry, looked up): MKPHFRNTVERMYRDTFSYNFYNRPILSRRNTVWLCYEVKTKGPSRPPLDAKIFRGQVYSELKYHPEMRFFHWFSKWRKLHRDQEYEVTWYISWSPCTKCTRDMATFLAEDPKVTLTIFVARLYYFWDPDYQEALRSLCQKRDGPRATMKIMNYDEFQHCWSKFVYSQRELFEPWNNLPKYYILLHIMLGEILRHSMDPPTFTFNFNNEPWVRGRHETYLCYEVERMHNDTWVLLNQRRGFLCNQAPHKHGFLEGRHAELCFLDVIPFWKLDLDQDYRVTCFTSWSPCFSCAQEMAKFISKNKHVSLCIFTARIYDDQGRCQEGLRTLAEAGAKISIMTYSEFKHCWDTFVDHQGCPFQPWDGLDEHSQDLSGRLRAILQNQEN
In short: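 Readout is eYFP fluorescence (488 nm excitation, 500-530 nm emission) measured on Acumen Explorer after 24 h compound exposure, several concentrations, at 37 deg C. Cells: HeLa stably co-expressing Vif and C-terminally eYFP-tagged A3G; MG132 positive control.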
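Note: hits raise yellow fluorescence by blocking Vif-driven A3G-eYFP degradation; nearly all actives have a fitted effect of over 70% in size.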
Potency is the fitted concentration of half-maximal effect.
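Throughout, for max response: max response given as percent of control signal.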

| SMILES | Potency | max response [%] |
| --- | --- | --- |
| CCOC(=O)c1c(Nc2ccc(Cl)cc2)sc(/C=C2\C=Nc3ccccc32)c1O | 20.6 µM (active) | – |
| CN(C)c1ccc(/C=C(/C#N)C(=O)NCc2ccccc2)o1 | 1.84 µM (active) | – |
| C=CCN1C(=O)/C(=C2/Sc3ccc(OC)cc3N2C)SC1=Nc1cccc(O)c1 | 18.4 µM (active) | – |
| O=[N+]([O-])c1ccc(Oc2cccc3cccnc23)c([N+](=O)[O-])c1 | 12.5 µM (active) | – |
| CCN(CC)c1ccc(NC(=O)c2cccc(F)c2)c(C)c1 | 4.98 µM (active) | – |
| COc1ccccc1CCC(=O)Nc1ccc2c(c1)c(=O)n(C)n2-c1cccs1 | 3.53 µM (active) | – |
| Cc1ccc(NC(=O)/C=C/c2ccc([N+](=O)[O-])s2)cc1 | 5.17 µM (active) | – |
| O=C(COC(=O)c1ccc(NS(=O)(=O)c2cccs2)cc1)NCc1ccco1 | 15.8 µM (active) | – |
| O=C(Nc1ccc([N+](=O)[O-])cc1)C(Cc1ccccc1)N1C(=O)c2cccc3cccc(c23)C1=O (centres undefined) | 8.86 µM (active) | – |
| CNC(=O)C(Sc1nc(C)nc2c1oc1ccccc12)C(C)=O (centres undefined) | – | -16.6 |
| CC(C)(C)c1ccc(Cn2c(=O)cnc3ccccc32)cc1 | – | 3.64 |
| Cc1ccc(N=Cc2c(O)n(-c3nccs3)c(=O)c3ccccc23)c(C)c1 | – | -1.11 |
| Cc1ccccc1OCC(=O)NNC(=O)Nc1ccc(Cl)cc1 | 6.27 µM (active) | – |
| CCN(CC)C(=O)c1sc2nc(-c3cccs3)cc(-c3ccc(Cl)cc3)c2c1N | 15.8 µM (active) | – |
| COc1ccc(N=Cc2oc3ccc4ccccc4c3c2O)cc1 | 18.4 µM (active) | – |
| CC1C/C(=N\NC(N)=S)c2cc(Cl)ccc2S1 (centres undefined) | – | -16.7 |
| C/C(=N\NC(N)=S)C12CC3CC(CC(C3)C1)C2 | – | 27.9 |
| CC(=O)c1cccc(NC(=O)/C=C/c2ccc([N+](=O)[O-])s2)c1 | 10.3 µM (active) | – |
| O=C(NCc1cccc(C(F)(F)F)c1)c1cccc2c1C(=O)c1ccc(N3CCC(Cc4ccccc4)CC3)cc1S2(=O)=O | 23.1 µM (active) | – |
| CN(C)c1ccc(/C=C/c2ccnc3ccc(Br)cc23)cc1 | 2.06 µM (active) | – |

| SMILES | Potency | max response [%] |
| --- | --- | --- |
| CN(C)c1ccc(/C=C(/C#N)C(=O)Nc2nc3c(s2)CCN(Cc2ccccc2)C3)cc1 | 0.444 µM (active) | – |
| CC1CCN(C(=O)C(C)Sc2nc(-c3ccccc3)cc(C(F)(F)F)n2)CC1 (centres undefined) | – | 2.38 |
| Cc1ccc(/C(C#N)=C\c2ccc(N3CCOCC3)o2)cc1 | 17.7 µM (active) | – |
| COc1ccc(NC(=O)COC(=O)c2cc(OC)c(OC)cc2NC(=O)c2ccco2)cc1OC | – | 9.25 |
| O=C(NCc1ccc2c(c1)OCO2)c1cc([N+](=O)[O-])ccc1N1CCCCC1 | 1.98 µM (active) | – |
| Cc1ccc2c(c1C)NC(=O)CC(c1ccccc1O)=N2 | – | -6.13 |
| CCN(CC)c1ccc2cc(-c3nc4ccccc4n3C)c(=O)oc2c1 | 1.3 µM (active) | – |
| CCCN1C(=O)C(Cc2nc3ccccc3c(=O)n2CC)c2cc(Br)ccc21 (centres undefined) | – | 11.6 |
| COc1ccc(-c2[nH]ncc2N=Nc2ccccc2)cc1 | 8.86 µM (active) | – |
| Cc1ccc2nccc(/C=C/c3ccc(N(C)C)cc3)c2c1 | 11.6 µM (active) | – |
| CCCCN1C(=O)/C(=C2/Sc3ccccc3N2C)S/C1=N\c1ncn[nH]1 | 20.6 µM (active) | – |
| N#C/C=C/N1CCN(C(=O)c2ccco2)CC1 | – | -14.7 |
| COc1ccc(NC(=O)c2sc3nc(-c4ccc(OC)cc4)cc(C(F)(F)F)c3c2N)cc1 | 1.3 µM (active) | – |
| COc1ccc(S(=O)(=O)Nc2cccc(-c3ccc4nncn4n3)c2)cc1 | 4.98 µM (active) | – |
| N#Cc1c(C(F)(F)F)cc(-c2cccs2)nc1SCC(=O)Nc1ccc(Cl)cc1 | 10.3 µM (active) | – |
| Nc1ccccc1C=C1Cc2ccccc2C1=O | 7.31 µM (active) | – |
| CCN1C(=O)/C(=C/C=C2\N(CC)c3cc(S(=O)(=O)N(C)C)ccc3N2c2ccccc2)SC1=S | 1.12 µM (active) | – |
| Cc1ccc(C2C(C(=O)c3cccs3)=C(O)C(=O)N2c2nnc(C)s2)cc1 (centres undefined) | 19.8 µM (active) | – |
| O=C(CN1C(=O)CSc2ncccc21)Nc1cccc(Cl)c1 | 23.1 µM (active) | – |
| Cc1ccc(-n2nc3c(N4CCCC(C(=O)NCc5ccccc5C)C4)nnc(C)c3c2C)cc1 (centres undefined) | – | -1.78 |

| SMILES | Potency | max response [%] |
| --- | --- | --- |
| Cc1nc2ccc(NC(=O)c3cc(S(=O)(=O)N(C)c4ccccc4)ccc3Cl)cc2s1 | 16.4 µM (active) | – |
| CCc1ccc(C2=NN(S(C)(=O)=O)C(c3cccs3)C2)cc1 (centres undefined) | 14 µM (active) | – |
| C[C@@H]1O[C@@H](O[C@@H]2C(=O)c3c(O)cc(O)cc3O[C@H]2c2ccc(O)c(O)c2)[C@H](O)[C@H](O)[C@H]1O | – | -0.692 |
| O=[N+]([O-])c1ccc(N=Nc2ccc(O)c3ccccc23)cc1 | 11.2 µM (active) | – |
| O=C1c2cccc3c(N4CCCCC4)ccc(c23)C(=O)N1CCO | 14 µM (active) | – |
| O=c1[nH]c(CN2CCN(c3ccccc3)CC2)nc2scc(-c3ccccc3)c12 | 9.2 µM (active) | – |
| Cc1ccc(N/C(N)=N/c2nc(CSc3nnc(C)s3)cc(=O)[nH]2)c(C)c1 | 2.8 µM (active) | – |
| CN(C)c1ccc(/C=N/N(CCO)C2=NS(=O)(=O)c3ccccc32)cc1 | – | -24.9 |
| C=CCN1C(=O)c2cccc3c(N4CCCCC4)ccc(c23)C1=O | 18.4 µM (active) | – |
| CCCCCCn1c(=O)[nH]c2nc3cc(N)ccc3nc2c1=O | – | 36.1 |
| Nc1nn(-c2ccccc2)c(N)c1N=Nc1ccccc1 | 8.86 µM (active) | – |
| CCOC(=O)c1sc(NC(=S)NC(=O)c2ccco2)nc1C | – | -15.3 |
| Cc1cccc(CSc2cccc3cccnc23)c1 | – | -11.2 |
| N#C/C(=C\c1ccc(N2CCOCC2)o1)C(=O)NC1CCCCC1 | 17.7 µM (active) | – |
| CCCN1C=CC(=CC=C(C#N)C#N)C=C1 | 9.94 µM (active) | – |
| O=[N+]([O-])c1ccc(N2CCN(Cc3ccccc3)CC2)c2c1no[n+]2[O-] | 12.5 µM (active) | – |
| CCS(=O)(=O)C1=NN2C(=N)/C(=C\c3ccc(SCc4ccco4)o3)C(=O)N=C2S1 | – | 2.81 |
| CCN(CC)c1ccc(/C=N/NC(=O)c2ccco2)c(O)c1 | 7.9 µM (active) | – |
| Nc1c(C(=O)c2ccccc2)sc2nsc(SCCN3CCCC3)c12 | 14 µM (active) | – |
